High-throughput results: PubChem BioAssay, National Center for Advancing Translational Sciences (NCATS)
Mito fusion act = mitochondrial division inhibition or fusion activation; S. cerevisiae fusion-defective mutant growth rescue, CellTiterGlo 48 h; Potency, µM (titrated, usually from 46.1 µM), actives largely listed as activators; 0.23% of 320,000 active; further: nearly all actives have a fitted effect of over 45% in size
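Read-out: ATP-based luminescence (CellTiterGlo, 10 min ambient) reporting growth of fusion-defective ts yeast after 48 hours at 37C on glycerol/ethanol YPEG medium in the presence of compound.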
S-ASM inh = human S-ASM enzyme inhibition. Potency, µM (titrated, usually from 57.5 µM), hits mostly inhibitors. P17405. placental ASM, HMU-PC fluorogenic substrate, 60 min. 0.006% of 340,000 active
Target sequence (P17405 47-631 limits assumed): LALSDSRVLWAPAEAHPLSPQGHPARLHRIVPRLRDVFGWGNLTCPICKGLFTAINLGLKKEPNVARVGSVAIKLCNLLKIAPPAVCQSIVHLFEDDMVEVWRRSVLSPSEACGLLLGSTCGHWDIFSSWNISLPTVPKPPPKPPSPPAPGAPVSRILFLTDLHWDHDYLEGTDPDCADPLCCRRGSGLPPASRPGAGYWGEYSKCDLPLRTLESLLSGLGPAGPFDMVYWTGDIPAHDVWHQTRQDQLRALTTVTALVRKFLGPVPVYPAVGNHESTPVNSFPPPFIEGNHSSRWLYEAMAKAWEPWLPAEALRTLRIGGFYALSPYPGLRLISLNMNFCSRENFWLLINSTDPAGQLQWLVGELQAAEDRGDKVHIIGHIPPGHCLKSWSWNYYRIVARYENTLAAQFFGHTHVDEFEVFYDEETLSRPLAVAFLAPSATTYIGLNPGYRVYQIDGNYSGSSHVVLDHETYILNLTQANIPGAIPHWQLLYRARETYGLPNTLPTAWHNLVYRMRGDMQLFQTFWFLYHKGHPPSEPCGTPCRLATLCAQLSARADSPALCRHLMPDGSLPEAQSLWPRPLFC
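Human placenta-derived ASM preincubated with compound 10 min at room temperature, then reacted with 9 uM (final) fluorogenic HMU-PC substrate for 60 min at 37 C. Stop solution raises pH to 10; fluorescence read at Ex 386/Em 447 nm.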
RGS4 inhibitor = blocks human RGS4-accelerated GTP hydrolysis; 0.039% of 390,000 active; Transcreener GDP fluorescence polarization, RGS4-accelerated GTP hydrolysis; P49798; AID 504845; Potency, µM (highest dose often 114 µM), actives largely listed as inhibitors; further: nearly all actives have a fitted effect of over 75% in size
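MLSMR compounds (23 nl, pin-transferred) preincubated 10 min at room temperature with a 500nM (2x) first reagent, then RGS4 at 900nM (2x) plus Transcreener GDP mix added; fluorescence polarization (620/688 nm) read before and after 90 min at 30 °C.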
LDHA block = inhibitors of human lactate dehydrogenase A; 0.15% of 480,000 active; purified LDHA, NADH/diaphorase-resazurin fluorescence; active compounds read low; P00338; AID 1347041; activity change, % (values are at about 110 or 230 µM); in the data active means activity change below about -30%; inconclusive means mostly about -25% to -30%
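Resorufin fluorescence (ex540/em590), read at 0 and 20 min after diaphorase/resazurin addition, reports the NADH left after a 5 min room-temperature reaction of 2 nM human LDH5 with 0.06 mM NADH and 0.2 mM pyruvate.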
ClpP mod = qHTS Assay for Activators of ClpP; ATP-dependent Clp protease proteolytic subunit (Bacillus subtilis (strain 168)), P80244; purified B. subtilis ClpP, FRET peptide cleavage, 20 min; Potency, µM (top dose mostly 57.5 µM); 1.9% of 340,000 active; active means well fitted falling curve with a large enough effect; inconclusive means small, poorly fitted or top-dose-only effect; inactive means no such curve, though single readings can be large or run the other way; further: the source files actives as falling curves though it sought activators and does not explain the sign; nearly all actives have a fitted effect of over 65% in size
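ClpP 10 microg/mL final, pH 8 Tris/KCl buffer with BSA, glycerol, Tween-20; compound pinned in; FRET-FV substrate; RT 20 min; Ex320/Em430; ΔFRET vs ADEP 5.8 microM, DMSO, no enzyme.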
IDH1 R132H inh = blocks human mutant IDH1 R132H enzyme. O75874. IDH1-R132H enzyme, NADPH consumption, diaphorase/resazurin fluorescence. Potency, µM (top dose mostly 76.6 µM), actives largely listed as inhibitors. 0.093% of 390,000 active; further: nearly all actives have a fitted effect of over 65% in size
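IDH1-R132H (0.5 ug/mL dispensed) in pH 7.5 Tris buffer was preincubated 30 min with compound, then given a substrate mix of 0.016 mM NADPH and 2 mM alpha-KG for 80 min at room temperature; remaining NADPH was read by diaphorase/resazurin fluorescence.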
Hits are given with their value; i = inactive; ? = inconclusive; nt = no result shown; [ ] = dose if it differs, or a comment. This is one part of a sample in which hits are shown more often than they occur. Unless noted, the call rests on the fitted dose curve; in most records, active means well fitted curve in the direction sought with a large enough effect; inconclusive means small, poorly fitted or top-dose-only effect, or another doubt; inactive means no such curve, though single readings can be large; an effect the other way counts as inactive or inconclusive.

SMILES	Mito fusion act	S-ASM inh	RGS4 inhibitor	LDHA block	ClpP mod	IDH1 R132H inh
COc1ccccc1OCCC(=O)OCC(=O)Nc1ccc(Br)cc1	i	i	i	i	28µM	i
CS(=O)(=O)N(Cc1ccc(C(=O)NN=C2CCCCCC2)cc1)c1ccccc1	i	i	i	i	32µM	i
COc1ccccc1NS(=O)(=O)c1ccc2oc(SC(C)C(=O)N3CCCC3)nc2c1 (stereo not given)	nt	nt	nt	i	nt	nt
O=C1c2cccc3cccc(c23)C(=O)N1OS(=O)(=O)c1ccc(Br)cc1	i	i	i	i	nt	i
Cc1noc(NS(=O)(=O)c2ccc(NC(=O)c3nn(-c4ccc(F)cc4)ccc3=O)cc2)c1C	i	i	i	i	i	i
O=C(Nc1ccccc1-c1nnc(SCc2ccccc2Cl)o1)c1ccccc1	i	i	i	i	20µM	i
COC(=O)c1ccc(COC(=O)CCC(=O)c2ccc3c(c2)OCCCO3)cc1	nt	nt	nt	i	nt	nt
COC(=O)c1ccccc1NC(=O)NC1CCN(Cc2ccccc2)CC1	i	i	i	i	28µM	i
CCCOC(=O)c1ccc(NC(=O)c2ccc(Br)o2)cc1	22.4µM	i	i	i	i	i
Cc1ccccc1CN(C)C(=O)CN1CCC(c2nc3ccccc3s2)CC1	nt	nt	nt	i	nt	nt
Cc1ccc(/C=C/c2ccc(=O)n(Cc3ccc(Cl)cc3Cl)n2)cc1	i	i	i	i	3.2µM	i
COc1ccc(NS(=O)(=O)c2ccc3oc4ccccc4c3c2)cn1	25µM	?	i	i	i	i
CCCC(c1nnnn1CC(=O)OCC)N(Cc1cc2ccc(C)cc2[nH]c1=O)C1CCCC1 (stereo not given)	i	i	i	i	18µM	i
COc1ccc(NC(=O)c2cc(=O)c3cc(C)ccc3o2)cc1OC	nt	nt	nt	i	nt	nt
CCN1CCN(CCNC(=O)c2ccc3nc(-c4ccccc4)c(-c4ccccc4)nc3c2)CC1	nt	nt	nt	i	nt	nt
ClCC(Cl)C[n+]1cccc2ccccc21 (stereo not given)	nt	nt	nt	-47	nt	nt
COc1ccc(OC)c(C2CC(=O)N(Cc3ccc(C)cc3)c3c2c(C)nn3-c2nc(C)cc(C)n2)c1 (stereo not given)	nt	nt	nt	i	nt	nt
Cc1cccc(N2CCN(S(=O)(=O)c3ccc4c(c3)C(C)(C)C(=O)N4C)CC2)c1C	i	i	i	i	i	i
CCOC(=O)C1CCCN(CC(=O)Nc2c(C(=O)OC)[nH]c3ccc(Cl)cc23)C1 (stereo not given)	i	i	i	i	i	i
O=C(c1ccncc1)N(Cc1ccccc1)Cc1cc2ccccc2[nH]c1=O	nt	nt	nt	i	nt	nt
O=C(Cc1c(O)c2ccccc2[nH]c1=O)NC1CCCCCC1	i	i	i	i	20µM	i
COc1ccc(CCNC(=S)N2CCC(Cc3ccccc3)CC2)cc1OC	i	i	i	i	7.9µM	i
O=C(NC1CCCCC1)N(Cc1nc2ccccc2c(=O)[nH]1)C1CCCCC1	i	i	i	i	i	i
O=C(N/N=C/C=C/c1ccccc1[N+](=O)[O-])c1cccs1	i	i	i	i	i	i
CC(OC(=O)c1ccc(F)c(S(=O)(=O)N2CCCCC2)c1)C(=O)N1CCc2ccccc21 (stereo not given)	nt	nt	nt	i	nt	nt
SMILES	Mito fusion act	S-ASM inh	RGS4 inhibitor	LDHA block	ClpP mod	IDH1 R132H inh
CC1(C)[C@@H](O)CC[C@]2(C)C3C(O)C=C4[C@H]5C[C@@](C)(CO)CC[C@]5(C)CC[C@]4(C)[C@]3(C)CC[C@@H]12 (stereo not given in full)	11.2µM	i	i	i	i	i
CCc1ccc(S(=O)(=O)c2cnc3ccc(C)cc3c2N2CCOCC2)cc1	nt	nt	nt	i	nt	nt
CN1CCN(CCCNC(=O)c2ccc(CSCc3cccc(Cl)c3)o2)CC1	i	i	i	i	14µM	i
O=C(Nc1ccc2oc(=O)ccc2c1)c1ccco1	i	i	i	i	28µM	i
OCCOCCNc1ncnc2c1cnn2-c1ccccc1	i	i	i	i	?	i
COc1ccc(/C=N/NC(=S)Nc2ccccc2)cc1COc1ccc(F)cc1F	i	i	i	i	35µM	i
Cc1cc(C)c(S(=O)(=O)NCCO)c(C)c1	nt	nt	nt	i	nt	nt
CC1(C)CC(=O)C([N+](=O)[O-])=C(NCCCC(=O)O)C1	i	i	i	i	14µM	i
CCc1cccc(C)c1NC(=O)CSc1nnc(-c2cc3cccc(OC)c3o2)n1N	nt	nt	nt	i	nt	nt
Cc1ccccc1Nc1c(-c2ccc(Br)o2)nc2ccc(Cl)cn12	nt	nt	i	i	28.2µM	i
Cc1cccc(CS(=O)(=O)Cc2ccc(C(=O)NCCCN3CCOCC3)o2)c1	i	i	i	i	28µM	i
CC(C)Cc1nc(N2CCCCC2)c(C#N)c2c1CCC2	i	i	i	i	35µM	i
CSc1ccc(Cl)c(C(=O)NCc2ccc(-n3cccn3)cc2)c1	nt	nt	nt	i	nt	nt
O=C(Cn1c(-c2cccs2)cc2cc(F)ccc21)N1CCN(c2cccc(Cl)c2)CC1	nt	nt	i	i	28µM	i
Cc1ccc(NC(=O)CSCC(=O)OC(C)C(=O)Nc2ccc(S(N)(=O)=O)cc2)c(C)c1 (stereo not given)	i	i	i	-43.8	nt	i
Cn1c(=O)c2c(nc(NCC3CCCO3)n2Cc2ccccc2)n(C)c1=O (stereo not given)	i	i	i	i	28.2µM	i
COc1ccc(Nc2ccccc2NC(=O)c2cccc(F)c2)cc1	nt	nt	nt	i	nt	nt
O=C(NC1CCCC1)c1cc2c(F)cccc2s1	nt	nt	nt	-30.3	nt	nt
